Screens deposited in PubChem by several laboratories.
Mdm2-MdmX inh – disrupts the human Mdm2-MdmX interaction; O15151+Q00987; SaOS-2 split-luciferase Mdm2/MdmX complementation, luminescence; inhibition, % at 8 µM; actives 3% (n = 330,000);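 active = inhibition of at least 50% at 8 µM in the primary screen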
Target sequence (O15151 whole entry, looked up): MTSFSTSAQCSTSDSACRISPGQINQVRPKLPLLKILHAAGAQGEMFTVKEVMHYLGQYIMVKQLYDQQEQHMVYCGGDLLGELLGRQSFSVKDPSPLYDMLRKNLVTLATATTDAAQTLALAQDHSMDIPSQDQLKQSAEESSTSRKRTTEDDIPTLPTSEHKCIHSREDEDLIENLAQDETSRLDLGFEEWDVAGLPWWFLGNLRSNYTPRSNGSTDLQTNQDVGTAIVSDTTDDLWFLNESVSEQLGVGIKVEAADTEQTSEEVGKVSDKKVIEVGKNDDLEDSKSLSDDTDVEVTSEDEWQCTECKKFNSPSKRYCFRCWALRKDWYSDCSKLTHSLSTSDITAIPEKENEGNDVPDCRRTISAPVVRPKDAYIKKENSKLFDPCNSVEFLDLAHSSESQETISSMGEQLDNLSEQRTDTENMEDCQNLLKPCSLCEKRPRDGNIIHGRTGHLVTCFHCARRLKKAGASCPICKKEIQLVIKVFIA
Target sequence (Q00987 whole entry, looked up): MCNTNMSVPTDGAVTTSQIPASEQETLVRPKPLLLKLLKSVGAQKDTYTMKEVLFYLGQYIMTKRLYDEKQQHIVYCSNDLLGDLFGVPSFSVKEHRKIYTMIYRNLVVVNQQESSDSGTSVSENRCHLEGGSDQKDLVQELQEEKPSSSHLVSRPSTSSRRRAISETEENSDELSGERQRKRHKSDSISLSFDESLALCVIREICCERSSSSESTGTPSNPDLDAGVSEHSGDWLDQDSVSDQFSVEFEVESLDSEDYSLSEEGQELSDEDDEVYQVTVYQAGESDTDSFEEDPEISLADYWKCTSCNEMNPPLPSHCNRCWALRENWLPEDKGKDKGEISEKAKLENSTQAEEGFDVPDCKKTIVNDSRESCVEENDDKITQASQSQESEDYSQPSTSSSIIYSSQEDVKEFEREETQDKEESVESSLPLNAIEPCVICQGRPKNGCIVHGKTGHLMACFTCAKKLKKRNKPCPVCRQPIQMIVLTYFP
CSC inhib – blocks cancer stem cells | cancer stem cell-like cells viability, luminescence | inhibition, % at 7.5 µM | actives 1.1% (n = 300,000) | AID 2717; in the data active = inhibition above about 75%; inconclusive = no clear call, values can overlap the other calls; tested in HMLE shEcad cells
Beta apoptosis – blocks beta cell apoptosis. actives 0.8% (n = 300,000). AID 435005. protection from apoptosis, % (no concentration beside the values). INS-1E cytokine-induced death, ATP luminescence, 48 h; percent of positive-control rescue, neutral wells zero;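 active = Every replicate reaches about 75%, or at least half do and their mean reaches it too, limit read from the data; inconclusive = At least half of replicates reach the limit but their mean does not; inactive = Under half of replicates reach the limit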;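 also: 0% = cytokine-treated negative control wells and 100% = positive control rescue; higher means more ATP so stronger rescue from cytokine killing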
Shn3 3UTR inh – Schnurri-3 reporter inhibition in Clone20 osteoblasts | Clone20 osteoblast Shn3 3'UTR firefly luciferase, 24 h | actives 0.52% (n = 360,000) | inhibition, % at 12.5 µM;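 active = mean inhibition of at least 75% with every replicate also reaching 75%; inconclusive = mean inhibition at least 75% but some replicate below; inactive = mean inhibition below 75%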;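 also: 0% = median of neutral control wells and 100% = pilot-screen positive control compound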
Gli-Sufu block – Gli-Sufu pathway antagonism; actives 0.74% (n = 340,000); inhibition, % at 5 µM; Sufu-KO-LIGHT fibroblasts, Gli luciferase reporter luminescence;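 active = inhibition above about 55%, limit read from the data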;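 also: 0% = DMSO-treated cells and 100% = wells with medium but no cells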
PAX8 reporter – lowers PAX8-driven luciferase in RMG-I cells; RMG-I TPO-luciferase reporter, SteadyGlo, 24 h; inhibition, % at 12.6 µM; actives 1.2% (n = 360,000);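 active = mean replicate inhibition at least 60% with every replicate also reaching 60%; inconclusive = only one of the two criteria is met; inactive = mean below 60% and not all replicates reaching 60%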;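 also: luciferase light reporting Pax8 driven TPO promoter activity; plate controls were median of neutral control wells for no effect and mitoxantrone controls for full effect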
Mdm2 MdmX conf – confirmation of human Mdm2/MdmX interaction inhibitors; shares compounds with Mdm2-MdmX inh; AID 489028; Mdm2-MdmX binding, luminescent assay; actives 55% (n = 10,000); inhibition, % at 8 µM; in the data active = inhibition above about 40%
Full FLuc ctr – counter-screen for Mdm2/MdmX inhibitors: full-length luciferase. shares compounds with Mdm2-MdmX inh. SaOS-2 full-length luciferase counterscreen, luminescence. inhibition, % at 8 µM. AID 504607. actives 77% (n = 6,200);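 active = mean inhibition at 8 µM reaching about 37%, which flags the compound as non-specific, limit read from the data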;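 also: p53-null SaOS-2 cells with luciferase driven by a doxycycline-inducible promoter; compound on cells about two nights before reading with doxycycline added after day one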
* hit, by the source's call; ? = inconclusive; · = no result given. In the library only some 4% were active in any assay of this set; here they are far more common.

SMILES	Mdm2-MdmX inh	CSC inhib	Beta apoptosis	Shn3 3UTR inh	Gli-Sufu block	PAX8 reporter	Mdm2 MdmX conf	Full FLuc ctr
CN(C)CCN(C(=O)/C=C/c1cccs1)c1nc2ccc(Br)cc2s1	27	20	7	10	13	19	·	·
COc1cccc(C(=O)N2C[C@@H]3[C@H](c4ccccc42)[C@H](CO)N3C(=O)c2cccc(F)c2)c1	·	·	·	·	·	-4	·	·
Cc1ccccc1NS(=O)(=O)c1ccc2[nH]cc(C(=O)N(C)Cc3ccco3)c(=O)c2c1	10	-5	-1	-12	2	·	·	·
COc1cccc(CNC(=O)C2CCC(CNc3nc(=S)[nH]c4ccccc34)CC2)c1 (stereo unspecified)	61*	28	1	36	11	7	-2	·
CNC(=S)N/N=C/c1cc(Br)cc(Br)c1O	11	39	2	1	6	6	·	·
Cc1ccc(C)c(CN2C(=O)c3ccccc3S(=O)c3ccc(C(=O)NCCCN4CCCC4)cc32)c1 (stereo unspecified)	51*	10	2	-23	36	2	16	·
COc1ccccc1/C=N/NC(=O)CSc1cc(C)nc2ccccc12	39	-6	-3	9	6	41	·	·
Cn1ncc(N=Cc2c(O)ccc3ccccc23)c1C(=O)Nc1cccc(Cl)c1	61*	-3	21	4	-8	23	0	·
Cc1ccc2[nH]c(-c3cccc(F)c3)cc(=O)c2c1	58*	58	11	-33	24	9	71*	95*
Cc1ccc(N2C(=NC(=O)c3ccccc3)SC3CS(=O)(=O)CC32)cc1 (stereo unspecified)	14	-1	-4	1	-9	6	·	·
Cc1cccc(C(=O)NNC(=O)c2cc3cc4ccccc4nc3s2)c1	51*	-13	7	1	0	·	7	·
Cc1cc(C)c(C)c(S(=O)(=O)N2CCN(c3ccccn3)CC2)c1C	0	-11	-16	4	40	14	·	·
CC(=O)N(C)c1ccc(OCC(O)Cn2c3ccc(Cl)cc3c3cc(Cl)ccc32)cc1 (stereo unspecified)	82*	105*	26	24	-5	48	45*	54*
Cc1cccc(/C(N)=N/OC(=O)c2ccoc2C)c1	94*	2	38	-90	-128	-24	47*	167*
COc1ccc(N2CC(C(=O)N/N=C/c3ccc(C)cc3)CC2=O)cc1 (stereo unspecified)	52*	50	3	17	4	20	62*	53*
COc1ccccc1-c1cc(-c2ccccc2)nc(SC(C(N)=O)c2ccccc2)c1C#N (stereo unspecified)	93*	12	41	38	-12	·	58*	19
CCn1c(SCc2c(Cl)cccc2Cl)nc2nc3c(cc2c1=O)CCCC3	64*	30	28	15	19	-15	63*	36
COCCn1c(SCC(=O)Nc2cc(C)on2)nc2cc(Cl)ccc2c1=O	64*	·	2	-8	-7	3	6	·
CCCCCCCNC(=O)C1(CC2CC(c3cccc(Br)c3)=NO2)CCN(C(=O)Cc2ccc(F)cc2)CC1 (stereo unspecified)	36	11	3	2	18	·	·	·
Cn1nnc2c[n+](CC(=O)c3ccc4ccccc4c3)cc(Br)c21	65*	5	-5	-8	8	9	32	63*
COc1ccc(OCc2cccc(C(=O)O)c2)cc1	85*	39	-4	94*	-210	·	81*	50*
COCCn1c(SCC(=O)Nc2cccc(NC(C)=O)c2)nc2c([nH]c3ccccc32)c1=O	19	17	-1	4	10	4	·	·
O=C(Nc1ccc(Cl)c(Cl)c1)N[C@@H]1CC[C@H](CCNC(=O)c2ccc(F)cc2)O[C@@H]1CO	·	·	·	·	·	5	·	·
COC(=O)c1c(C)[nH]c(-c2csc(N)n2)c1C	65*	60	22	-12	-15	22	61*	85*
